NPC1 promoter act: activates the NPC1 promoter | AID 485313 | 320,000 compounds, 2.4% hits | Potency, µM (doses to about 9.22 µM), actives largely listed as activators | Huh7 NPC1 promoter luciferase reporter, 24 h; also: nearly all actives have a fitted effect of over 60% in size
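Stably transfected Huh7 (NPC1 promoter→luciferase), 1500 cells/well in Opti-MEM + 10% FBS, 2 h settle, then compound 24 h at 37 °C. Luminescence after 10 min with Amplite reagent.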
FLuc counter: firefly luciferase modulation, counter-screen for miR-21 project. purified FLuc, Km substrates, luminescence inhibition. Potency, µM (doses to about 57.5 µM), actives largely listed as inhibitors. 360,000 compounds, 6.9% hits; also: nearly all actives have a fitted effect of over 55% in size
Target sequence (P08659 whole entry, looked up): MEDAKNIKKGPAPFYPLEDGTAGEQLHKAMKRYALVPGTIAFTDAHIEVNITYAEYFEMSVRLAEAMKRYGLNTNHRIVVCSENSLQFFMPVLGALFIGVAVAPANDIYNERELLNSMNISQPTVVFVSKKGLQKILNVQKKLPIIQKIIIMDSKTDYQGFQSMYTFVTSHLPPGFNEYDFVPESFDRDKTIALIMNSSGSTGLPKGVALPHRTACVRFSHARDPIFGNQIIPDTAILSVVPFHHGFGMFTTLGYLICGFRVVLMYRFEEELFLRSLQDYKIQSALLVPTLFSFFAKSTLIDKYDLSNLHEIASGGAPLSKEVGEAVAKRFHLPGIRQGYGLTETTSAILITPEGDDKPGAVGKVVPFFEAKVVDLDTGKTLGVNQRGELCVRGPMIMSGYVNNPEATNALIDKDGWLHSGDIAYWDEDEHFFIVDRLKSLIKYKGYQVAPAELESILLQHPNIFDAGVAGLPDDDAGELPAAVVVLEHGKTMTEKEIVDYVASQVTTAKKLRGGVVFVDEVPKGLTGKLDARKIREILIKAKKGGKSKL
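Purified P. pyralis luciferase (10nM final) with 10uM D-luciferin and 10uM ATP (Km levels) in 50mM Tris acetate pH 7.5, 10mM Mg acetate, 0.01% Tween-20, 0.05% BSA; qHTS 6-point titration, ~60 µM downward; luminescence read.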
ELG1 genotoxic: induces genotoxicity in HEK293T cells with luciferase-tagged ELG1; 330,000 compounds, 1.3% hits; HEK293T ELG1-luciferase reporter, luminescence, 16 h; Potency, µM (top dose mostly 46 µM), most hits filed as activators; also: nearly all actives have a fitted effect of over 60% in size
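HEK293T cells expressing luciferase-tagged ELG1 were treated with compound or DMSO for 16 hr at 37°C. Luciferase activity was then read after 30 min with ONE-Glo at room temperature; rising signal flags genetic stress.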
Rab9 prom act: activates the Rab9 promoter; Huh7 Rab9 promoter-luciferase reporter, luminescence, 24 h; Potency, µM (doses to about 9.22 µM), usual class: activators; 320,000 compounds, 2.8% hits; also: nearly all actives have a fitted effect of over 60% in size
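Using Huh7 cells stably transfected with Rab9 promoter–luciferase, compounds were incubated 24 h at 37 °C, 5% CO2; luciferase luminescence was read 10 min after reagent addition.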
SMN2 splice enh: increases expression of the SMN2 splice variant; 210,000 compounds, 2.8% hits; Potency, µM (top dose mostly 46.1 µM), usual class: activators; HEK293 SMN2-luciferase splicing reporter, luminescence, 30-36 h; also: nearly all actives have a fitted effect of over 55% in size
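HEK293 cells carry an SMN2 minigene-luciferase reporter in which exon 7 inclusion puts luciferase in frame. Cells were seeded at 2000 cells/well, attached for 10-12 hours, then exposed to compounds for 30-36 hours at 37C before ONE-Glo luminescence.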
A number is an active result; n = inactive; u = inconclusive; x = no result given; [ ] = dose if it differs, or a comment. In the library only some 7.5% were active in any assay of this set; here they are far more common. Calls follow the shape of the dose curve; as a rule, active = well fitted curve in the direction sought with a large enough effect; inconclusive = small, poorly fitted or top-dose-only effect, or another doubt; inactive = no such curve, though single readings can be large; an effect the other way counts as inactive or inconclusive.

SMILES	NPC1 promoter act	FLuc counter	ELG1 genotoxic	Rab9 prom act	SMN2 splice enh
COc1cccc(/C=C2\N=C(C3CCCCC3)OC2=O)c1OC	n	15.1µM	n	n	n
Cc1nn(-c2ccc(N3CCCCC3)nn2)c(C)c1CCC(=O)Nc1ccc(F)cc1	u	13µM	n	u	x
OCC1(CO)COC(/C=C/c2ccccc2)=N1	n	n	n	n	x
COc1cc(/C=N/Nc2ccc(C(F)(F)F)cn2)ccc1O	n	u	n	n	n
C=CCSc1nc2ccsc2c(=O)n1-c1cccnc1	n	n	n	n	n
Cc1ccc(NC(=O)c2cnccn2)c(Br)c1	u	21µM	u	u	x
CN(C(=O)CCS(=O)(=O)c1ccc2c(c1)oc(=O)n2C)C1CCCCC1	n	n	n	n	x
N/C(=N\N=C\c1ccc(Br)o1)c1nonc1N	2.5µM	12µM	u	1.3µM	x
O=C(c1ccc2ncsc2c1)N1CCN(c2nc3ccccc3s2)CC1	n	n	n	n	x
Cc1c(CC(=O)NCCCC(=O)O)c(=O)oc2cc3occ(-c4ccccc4)c3cc12	n	19µM	n	n	x
COc1ccc(C(=O)Nc2nnc(-c3ccco3)s2)cc1	0.45µM	0.48µM	u	0.32µM	1.4µM
O=C(Nc1cccc(-c2nc3ncccc3o2)c1)c1ccccc1	n	u	n	n	n
Cc1cccc(-n2ncc3c(N4CCCc5ccccc54)ncnc32)c1	2.8µM	5.4µM	2.3µM	2µM	13µM
CCN(Cc1ccccc1)c1ccc(N=Nc2nn(C)c(C)c2[N+](=O)[O-])cc1	n	15µM	n	n	u
COCCN(C(=O)COC(=O)C1=COCCO1)c1c(N)n(Cc2ccccc2)c(=O)[nH]c1=O	n	n	n	n	x
CC(=O)Nc1cccc(-c2csc(N)n2)c1	n	n	n	n	n
CC(=O)Nc1ccc(NC(=O)c2cc(-n3cnnc3)ccc2Cl)cc1	n	n	n	n	n
CCOc1ccc(C2NC(=O)C(C#N)=C(S)N2c2ccc(OC)cc2)cc1OC (configuration not stated)	n	21.3µM	n	n	n
CCc1ccccc1NC(=O)CSc1nc2ccccc2nc1N1CCOCC1	n	n	n	n	x
O=C(c1ccc2c(=O)n(Cc3ccco3)c(=S)[nH]c2c1)N1CCN(c2ccccc2)CC1	n	n	n	n	n
CCOC(=O)C1CCCN(C(=O)c2ccc(C)c(NC(=O)c3nsc4ccccc34)c2)C1 (configuration not stated)	x	n	x	x	x
COC(=O)COc1ccc(C2Nc3c(Cl)ccc(C(=O)O)c3C3C=CCC32)cc1 (configuration not stated)	n	u	n	n	n
CCC(C)N1CC(O)=C(c2nc3ccccc3[nH]2)C1=N (configuration not stated)	u	17µM	u	u	n
Cc1nnc(NC(=O)c2ccc(S(=O)(=O)N3CCCCC3)cc2)s1	x	x	n	x	x
CCOc1ccc(-c2nnc(NC3=NCCCCC3)o2)cc1	u	4.8µM	2.3µM	1.6µM	13µM
SMILES	NPC1 promoter act	FLuc counter	ELG1 genotoxic	Rab9 prom act	SMN2 splice enh
Nc1nonc1C(=O)N/N=C/c1ccc(Br)o1	n	19µM	n	n	x
COc1ccc(CCNC(=O)C(C)n2nc(C)c3sc4ccccc4c3c2=O)c(OC)c1 (configuration not stated)	x	9.5µM	x	x	x
Cc1ccccc1-c1nnc(SCC#N)o1	n	n	n	n	x
COC(=O)CCC(=O)COc1ccccc1C#N	n	n	u	n	n
COc1ccc(OC)c(CNC(=O)c2cc(-c3ccc(Cl)s3)nc3ccccc23)c1	x	n	x	x	n
O=C(/C=C/c1ccccc1)OCC(=O)c1c[nH]c2ccccc12	x	x	n	x	x
COC(=O)CCC(=O)c1oc2ccccc2c1NC(=O)CCCN1C(=O)c2ccccc2C1=O	n	n	n	n	n
O=C(COC(=O)[C@H](Cc1c[nH]c2ccccc12)NC(=O)c1ccc(Cl)cc1)Nc1ccc2c(c1)OCO2	n	17µM	n	n	n
CCOc1ccc(-c2nc(CCl)cs2)cc1OC	n	16.9µM	u	n	n
CCOc1ccc(S(=O)(=O)Nc2nc3ccccc3nc2Nc2ccc(OC)cc2)cc1	x	13µM	x	x	n
